Consider 9 compounds from PubChem BioAssay (Tox21).

Inconclusive results are not listed. Unmarked numbers belong to inactive results. The source made the active and inactive calls. Unless noted, the call rests on the fitted dose curve; in most records, active means well fitted curve in the direction sought with a large enough effect in the repeat runs; inconclusive means weak or mixed curves; inactive means no such curve, though single readings can be large; an effect the other way counts as inactive or inconclusive.

Assay [1] can be described thus: qHTS assay to identify small molecule antagonists of the thyroid receptor (TR) signaling pathway - cell viability counter screen (AID 743064). Further: nearly all actives have a fitted effect of over 50% in size. Further: potency means the concentration at half of the fitted maximal effect. The method, boiled down: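 GH3.TRE-Luc cells, 4 h pre-plating; cpd + T3 1 nM final; 37 °C 23.5 h; CellTiter-Fluor 30 min; fluorescence read.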
Assay [2] deals with thyroid hormone receptor (rat, GH3 cells). Description: qHTS assay to identify small molecule agonists of the thyroid receptor (TR) signaling pathway (AID 743066; calls by dose curve). In general terms: In qHTS, concentration-response curves come from the screen itself.
The target of assay [3] is Estrogen receptor (Homo sapiens) (UniProt P03372). Description: qHTS assay to identify small molecule antagonists of the estrogen receptor alpha (ER-alpha) signaling pathway (AID 743069; active means well fitted curve in the direction sought with a large enough effect in the signal ratio in the repeat runs, not every such curve was filed as active; the % refers to the signal ratio). The procedure, abridged:
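ER-alpha-UAS-bla GripTite HEK293 line; 2% charcoal-stripped FBS overnight; plated, 4 hr 37C/5% CO2; cpd in DMSO + 17beta-estradiol, 18 hr 37C; LiveBLAzer B/G FRET substrate 2 hr RT; fluorescence intensity.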

A short description of assay [4]: qHTS assay to identify small molecule antagonists of the estrogen receptor alpha (ER-alpha) signaling pathway - cell viability counter screen (AID 743074; calls by dose curve;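 further: HEK293 cells carrying ER-alpha-UAS-bla reporter stimulated with 17beta-estradiol; nearly all actives have a fitted effect of over 45% in size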).
In assay [5] the target is Estrogen receptor (Homo sapiens) (UniProt P03372). Description: qHTS assay to identify small molecule agonists of the estrogen receptor alpha (ER-alpha) signaling pathway (AID 743075; calls by dose curve;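 further: HEK293 GripTite cells with ER-alpha and UAS-driven beta-lactamase reporter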).
Assay [6] in a line: qHTS assay to identify small molecule antagonists of the estrogen receptor alpha (ER-alpha) signaling pathway using the BG1 cell line - cell viability counter screen (AID 743081).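 Further: compound given together with 17beta-estradiol as the ER stimulus; nearly all actives have a fitted effect of over 45% in size.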 Further: potency means the concentration at half of the fitted maximal effect. On activity change, negative = cytotoxicity: series mostly up to about 70 µM.
A further assay addresses Aromatase (Homo sapiens) (UniProt P11511). Description: qHTS assay to identify aromatase inhibitors (AID 743083). Further: series mostly up to about 70 µM; nearly all actives have a fitted effect of over 55% in size.
The nature of assay [7]: qHTS assay to identify aromatase inhibitors - cell viability counter screen (AID 743084).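 Further: cells stimulated with testosterone during compound exposure; nearly all actives have a fitted effect of over 55% in size.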
The target of assay [8] is Aryl hydrocarbon receptor (Homo sapiens) (UniProt P35869). Description: qHTS assay to identify small molecule that activate the aryl hydrocarbon receptor (AhR) signaling pathway (AID 743085). Further: nearly all actives have a fitted effect of over 15% in size. Further: potency means the concentration at half of the fitted maximal effect.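 On activation: HG2L7.5c1 human HepG2 liver cells with stably integrated DRE-driven firefly reporter; series mostly up to about 70 µM.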 The procedure, abridged:
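Luminescence read-out: ONE-Glo reagent, 30 min at room temperature, in HG2L7.5c1 HepG2 reporter cells treated 24 h at 37C. Viability was measured beforehand by CellTiter-Fluor fluorescence after 30 min at 37C.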

Assay [9] can be described thus: qHTS assay to identify small molecule that activate the aryl hydrocarbon receptor (AhR) signaling pathway - cell viability counter screen (AID 743086).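 Further: HepG2 liver cells carrying the AhR DRE luciferase reporter; series mostly up to about 70 µM; nearly all actives have a fitted effect of over 45% in size.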 The method, boiled down:
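Cytotoxicity counter screen: CellTiter-Fluor signal (30 min, 37 C) in 4000 HepG2 cells/well carrying the DRE-luciferase reporter, following 24 h compound exposure at 37 C.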

Assay [10] deals with Peroxisome proliferator-activated receptor gamma (Homo sapiens) (UniProt P37231). Description: qHTS assay to identify small molecule agonists of the peroxisome proliferator-activated receptor gamma (PPARg) signaling pathway (AID 743094; active means well fitted activation curve with a large enough effect in the signal ratio in the repeat runs, not every such curve was filed as active; the % refers to the signal ratio). The procedure, abridged:
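GeneBLAzer PPARg UAS-bla HEK293H cells were plated, rested 5 h, then exposed to compounds for 17 h at 37C. Beta-lactamase activity was read by LiveBLAzer B/G FRET substrate fluorescence after 1 h at room temperature.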

Assay [11] is described as follows: qHTS assay to identify small molecule antagonists of the peroxisome proliferator-activated receptor gamma (PPARg) signaling pathway - cell viability counter screen (AID 743194). Further: nearly all actives have a fitted effect of over 55% in size. The method, boiled down: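 Viability was measured as CellTiter-Glo luminescence in GeneBLAzer PPARg UAS-bla HEK293H cells. These cells had been exposed 17 h at 37 C to compounds together with rosiglitazone at 50 nM final, with the beta-lactamase readout taken in the same wells.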

Assay [12] can be described thus: qHTS assay for small molecule agonists of the antioxidant response element (ARE) signaling pathway (AID 743202; active means well fitted activation curve with a large enough effect in the signal ratio in the repeat runs, not every such curve was filed as active; the % refers to the signal ratio). The method, boiled down:
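Quantitative high-throughput format in HepG2 cells bearing an integrated ARE-beta-lactamase reporter. Compound exposure lasted 16 h at 37 C, and fluorescence was read 2 h after adding LiveBLAzer B/G substrate at room temperature.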

Assay [13] can be described thus: qHTS assay for small molecule agonists of the antioxidant response element (ARE) signaling pathway - cell viability counter screen (AID 743203; calls by dose curve; further: nearly all actives have a fitted effect of over 55% in size). The method, boiled down:
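ARE-bla HepG2 cells were plated, rested 5 h at 37C/5% CO2, then exposed to compounds in DMSO for 16 h. Viability was read as CellTiter-Glo luminescence after 30 min at room temperature, in the same wells as the ARE screen.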

Assay [14] in a line: qHTS assay for small molecule activators of the heat shock response signaling pathway - cell viability counter screen (AID 743209). Further: nearly all actives have a fitted effect of over 50% in size. The method, boiled down: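 HSE-bla HeLa cells plated overnight, then exposed to Tox21 compounds (23 nL in DMSO) for 5 h at 37 C. After the bla reporter read, CellTiter-Glo was added in the same wells and luminescence read after 30 min at room temperature.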

A short description of assay [15]: qHTS assay to identify small molecule antagonists of the thyroid receptor (TR) signaling pathway (AID 743065). The procedure, abridged: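 Antagonism measured as loss of luciferase signal in GH3 cells stably carrying a TRE-luciferase reporter, co-treated with compound and T3 (1 nM final) for 23.5 h at 37 C. Viability was read in the same well by CellTiter-Fluor.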

Assay [16] addresses Estrogen receptor (Homo sapiens) (UniProt P03372). Description: qHTS assay to identify small molecule agonists of the estrogen receptor alpha (ER-alpha) signaling pathway using the BG1 cell line (AID 743079). Further: nearly all actives have a fitted effect of over 20% in size. Further: potency means the concentration at half of the fitted maximal effect.
A short description of assay [17]: qHTS assay to identify small molecule antagonists of the estrogen receptor alpha (ER-alpha) signaling pathway using the BG1 cell line (AID 743080; calls by dose curve;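 further: BG1 cells stimulated with 17beta-estradiol alongside compound; series mostly up to about 70 µM; nearly all actives have a fitted effect of over 25% in size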). The procedure, abridged: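 BG1-Luc-4E2 cells (endogenous full-length ER-alpha, 4xERE luciferase) hormone-starved 5 days in charcoal-stripped FBS, plated 4,000/well for 24 h, then compound plus 17beta-estradiol for 21.5 h at 37 C; ONE-Glo luminescence read.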

In assay [18] the target is Peroxisome proliferator-activated receptor gamma (Homo sapiens) (UniProt P37231). Description: qHTS assay to identify small molecule antagonists of the peroxisome proliferator-activated receptor gamma (PPARg) signaling pathway (AID 743191; calls by dose curve; further: series mostly up to about 63 µM; nearly all actives have a fitted effect of over 30% in size). The method, boiled down: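 Beta-lactamase reporter under UAS control in HEK293H PPARg-bla cells; compound treatment 17 h at 37C. Read-out: fluorescence intensity after 1 h room-temperature incubation with LiveBLAzer B/G FRET substrate.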

Assay [19] can be described thus: qHTS assay for small molecule activators of the heat shock response signaling pathway (AID 743210; active means well fitted activation curve with a large enough effect in the signal ratio in the repeat runs, with a control signal flat, not every such curve was filed as active; the % refers to the signal ratio;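 further: HeLa cells with beta-lactamase reporter driven by heat shock elements; series mostly up to about 63 µM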). The procedure, abridged: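 HeLa HSE-bla cells, overnight plating; cpd in DMSO 5 h, 37 C; LiveBLAzer B/G FRET substrate 2.5 h RT; fluorescence intensity read.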
On the % scale 0 is the no-effect control and ±100 the full control effect.

Estrogen receptor (Homo sapiens), sequence (P03372 whole entry, looked up): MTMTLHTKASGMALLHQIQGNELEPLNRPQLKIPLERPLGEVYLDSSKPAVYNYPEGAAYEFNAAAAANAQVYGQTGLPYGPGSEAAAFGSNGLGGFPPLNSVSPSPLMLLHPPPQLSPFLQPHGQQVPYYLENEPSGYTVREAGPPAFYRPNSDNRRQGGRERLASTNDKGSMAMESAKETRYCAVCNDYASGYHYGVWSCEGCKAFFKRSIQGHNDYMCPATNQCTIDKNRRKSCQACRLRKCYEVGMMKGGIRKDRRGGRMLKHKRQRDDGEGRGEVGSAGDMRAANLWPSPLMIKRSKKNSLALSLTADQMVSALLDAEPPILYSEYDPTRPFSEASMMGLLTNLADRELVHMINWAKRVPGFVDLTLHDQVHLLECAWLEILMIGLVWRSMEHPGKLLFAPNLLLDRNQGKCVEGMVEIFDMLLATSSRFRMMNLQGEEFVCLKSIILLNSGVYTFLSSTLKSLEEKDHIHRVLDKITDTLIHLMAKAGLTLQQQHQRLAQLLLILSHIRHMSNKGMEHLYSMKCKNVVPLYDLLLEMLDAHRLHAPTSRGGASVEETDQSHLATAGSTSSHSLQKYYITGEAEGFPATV
Aryl hydrocarbon receptor (Homo sapiens), sequence (P35869 whole entry, looked up): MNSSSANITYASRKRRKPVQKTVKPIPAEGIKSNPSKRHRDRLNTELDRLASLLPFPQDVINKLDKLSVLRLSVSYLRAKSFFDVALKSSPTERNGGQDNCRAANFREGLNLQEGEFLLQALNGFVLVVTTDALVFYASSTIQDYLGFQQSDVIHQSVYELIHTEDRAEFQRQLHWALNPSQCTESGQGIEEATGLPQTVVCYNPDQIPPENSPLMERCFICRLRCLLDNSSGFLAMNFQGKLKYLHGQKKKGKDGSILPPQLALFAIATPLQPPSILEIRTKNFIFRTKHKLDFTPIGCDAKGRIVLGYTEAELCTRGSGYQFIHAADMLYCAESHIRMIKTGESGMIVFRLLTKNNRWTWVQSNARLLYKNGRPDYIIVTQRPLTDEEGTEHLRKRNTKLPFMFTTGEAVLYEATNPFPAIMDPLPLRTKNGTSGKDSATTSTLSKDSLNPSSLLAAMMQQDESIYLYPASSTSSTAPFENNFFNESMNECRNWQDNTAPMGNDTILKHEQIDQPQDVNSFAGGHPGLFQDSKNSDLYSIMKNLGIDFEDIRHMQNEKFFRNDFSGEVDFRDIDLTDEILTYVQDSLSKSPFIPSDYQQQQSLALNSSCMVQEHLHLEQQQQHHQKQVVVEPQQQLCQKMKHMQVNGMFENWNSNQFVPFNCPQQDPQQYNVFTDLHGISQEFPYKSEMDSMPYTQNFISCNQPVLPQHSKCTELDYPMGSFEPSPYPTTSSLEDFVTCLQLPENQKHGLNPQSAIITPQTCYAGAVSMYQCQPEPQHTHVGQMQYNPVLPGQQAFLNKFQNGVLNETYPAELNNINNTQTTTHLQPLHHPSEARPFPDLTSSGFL
Aromatase (Homo sapiens), sequence (P11511 whole entry, looked up): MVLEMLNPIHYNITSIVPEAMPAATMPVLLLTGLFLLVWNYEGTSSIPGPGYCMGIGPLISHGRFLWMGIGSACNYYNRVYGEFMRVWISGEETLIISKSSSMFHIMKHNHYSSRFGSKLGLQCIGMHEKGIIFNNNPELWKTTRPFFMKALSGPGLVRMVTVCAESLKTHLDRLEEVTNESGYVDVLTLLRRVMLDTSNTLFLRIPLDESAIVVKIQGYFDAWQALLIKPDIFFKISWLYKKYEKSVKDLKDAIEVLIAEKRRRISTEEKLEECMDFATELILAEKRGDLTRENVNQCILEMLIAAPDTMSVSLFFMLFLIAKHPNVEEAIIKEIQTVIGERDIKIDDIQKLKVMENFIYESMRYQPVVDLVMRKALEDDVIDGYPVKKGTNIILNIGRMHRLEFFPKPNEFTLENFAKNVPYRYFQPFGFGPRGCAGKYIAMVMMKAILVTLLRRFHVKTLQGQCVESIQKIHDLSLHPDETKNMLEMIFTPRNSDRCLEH
Peroxisome proliferator-activated receptor gamma (Homo sapiens), sequence (P37231 whole entry, looked up): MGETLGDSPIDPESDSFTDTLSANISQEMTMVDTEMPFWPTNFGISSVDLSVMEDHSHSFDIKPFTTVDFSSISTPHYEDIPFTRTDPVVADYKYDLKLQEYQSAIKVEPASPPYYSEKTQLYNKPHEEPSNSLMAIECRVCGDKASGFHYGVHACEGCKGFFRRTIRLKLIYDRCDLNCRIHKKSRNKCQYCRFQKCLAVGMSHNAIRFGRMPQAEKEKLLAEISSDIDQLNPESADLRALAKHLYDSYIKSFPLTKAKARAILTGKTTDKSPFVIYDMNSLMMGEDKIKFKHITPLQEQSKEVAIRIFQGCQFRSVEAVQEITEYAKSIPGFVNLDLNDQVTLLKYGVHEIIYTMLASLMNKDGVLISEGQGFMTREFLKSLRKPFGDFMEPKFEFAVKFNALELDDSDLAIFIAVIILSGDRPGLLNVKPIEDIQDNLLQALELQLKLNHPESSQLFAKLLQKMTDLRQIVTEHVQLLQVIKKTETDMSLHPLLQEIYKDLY

Regarding `COc1cc(NC(C)CCCN)c2ncccc2c1` (centres undefined), the Potency in [1] is 11.4 µM (active); in [6], 10.1 µM (active). Further, the Potency result (in assay [2]; in assay [3]; in [4]; in [5]; with Aromatase (Homo sapiens); in [7]) was “inactive” in each case. In addition, the Potency result in assay [8], in assay [9], in [11], in assay [12], in assay [13] and in [14] was “inactive” throughout. The call in assay [10] was inactive.
For `CNC1CCCN(c2c(F)cc3c(=O)c(C(=O)O)cn(C4CC4)c3c2OC)C1` (centres undefined), the Potency entry in [15], in assay [2], in assay [3], in assay [4], in assay [5] and in [16] was “inactive” throughout. Also, the Potency result (in assay [17]; in assay [6]; with Aromatase (Homo sapiens); in assay [7]; in assay [8]; in [9]) was “inactive” throughout. Further, the Potency entry in assay [18], in assay [11], in [12], in [13], in assay [14] and in [19] was “inactive” each time. In addition, the compound was classed as inactive in [10].
For `CCC(Cl)CC(Cl)C(Cl)C(Cl)C(Cl)C(C)Cl` (centres undefined), the Potency entry (in assay [1]; in [15]; in assay [6]; in the assay with Aromatase (Homo sapiens); in [7]; in assay [9]) was “inactive” in each case. In addition, the activity, negative = inhibition in assay [3] was 21.9% [at 15 µM]. Also, the activity, negative = cytotoxicity in [4] was -22.7% [at 15 µM]. In addition, the activation was 3.15% [at 14.9 µM] in assay [5] and 7.21% [at 18.1 µM] in [12]. Besides, the Potency in assay [16] is 0.594 µM (active). For the same compound, the call in [10] was inactive. The ratio activity, negative = inhibition in [18] was -28.9% [at 13.2 µM]. The values for the activity change, negative = cytotoxicity in [11] and in assay [14] were -22.8% [at 13.2 µM] and 2.25% [at 13.2 µM], respectively. Moreover, in assay [13], the viability change, negative = cytotoxic was -17% [at 18.1 µM].
Turning to `COc1ccc(-c2cc(=S)ss2)cc1`, the Potency result (in [1]; in assay [2]; in assay [4]; in [5]; in assay [6]; in the assay with Aromatase (Homo sapiens)) was “inactive” each time. The Potency result in [11], in assay [13] and in assay [14] was “inactive” throughout. For the same compound, the Potency in assay [8] was 29.8 µM (active).
For the compound `CC(CCc1ccc(O)cc1)NCCc1ccc(O)c(O)c1` (centres undefined), the Potency entry in assay [1], in assay [15], in [4], in assay [5], in assay [16] and in assay [6] was “inactive” throughout. The Potency result in assay [18], in [11], in [13] and in assay [19] was “inactive” throughout.
`COc1ccc(-n2nc(C(F)F)cc2-c2ccc(S(C)=O)cc2)cc1` (centres undefined): the Potency entry in assay [1], in assay [2], in [4], in assay [5], in assay [16] and in [6] was “inactive” in each case. The Potency entry (in the assay with Aromatase (Homo sapiens); in assay [8]; in assay [9]; in assay [11]; in assay [12]; in assay [13]) was “inactive” each time. The Potency result in assay [14] is “inactive”.
On to `Cc1ccc(NC(=O)N(C)C)cc1NC(=O)N(C)C`, for which the Potency entry in [15], in assay [2], in assay [3], in assay [4], in [5] and in assay [16] was “inactive” throughout. Further, the Potency entry (in [17]; in assay [6]; with Aromatase (Homo sapiens); in assay [7]; in assay [9]; in assay [18]) was “inactive” throughout. The Potency entry in assay [11], in assay [13], in assay [14] and in assay [19] was “inactive” in each case. Besides, in assay [10], the outcome was inactive.
Turning to `CC(C)(C)C(O)/C=C/c1ccc2c(c1)OCO2` (centres undefined), the Potency result in assay [15], in assay [2], in assay [3], in assay [4], in assay [5] and in assay [17] was “inactive” each time. The Potency result (with Aromatase (Homo sapiens); in assay [7]; in [9]; in assay [18]; in assay [11]; in assay [13]) was “inactive” each time. Moreover, the Potency entry in assay [14] and in assay [19] was “inactive” throughout. In [8], the Potency is 11.9 µM (active). For the same compound, the call in [10] was inactive.
In the case of `CCC(CO)(CO)CO`, the Potency entry in [15], in assay [2], in assay [3], in assay [4], in assay [5] and in assay [16] was “inactive” each time. For the same compound, the Potency result (in assay [6]; in the assay with Aromatase (Homo sapiens); in assay [7]; in assay [8]; in assay [9]; in [18]) was “inactive” in each case. The Potency result in assay [11], in assay [12], in assay [13], in [14] and in assay [19] was “inactive” throughout. Further, in assay [10], the compound was classed as inactive.
